# Test results reported in PubChem BioAssay AID651640 (Broad Institute, 2012).
# Out of some 350,000 compounds screened, about 6,000 (1.7%) were called active. Not shown: some 5% with an inconclusive outcome. What follows is part of a selection rich in actives, with near analogues and random picks from the rest. Unmarked numbers belong to inactive results. No stated cut-off is given here; in the data, active means CPE inhibition above about 20% (passing the limit was not always enough); inconclusive means no clear call, values can overlap the other calls; tested in BHK-21 cells.
# Experiment: inhibitors of DENV2 cytopathic effect, primary screen, cell-based, plate reader, single concentration (AID 651640);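 further: 0% = median of neutral control wells and 100% = median of positive control wells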
# Details: DENV2-infected cells, cytopathic effect rescue, at 9.99 µM, stronger effect = higher value
row,SMILES,CPE inhibition
1,CN(C)C(=O)[C@@H]1[C@@H](CO)[C@@H]2Cn3c(cccc3=O)[C@H]1N2C(=O)c1ccc(F)cc1,2.89%
2,CC(C)NC(=O)N(C)C[C@H]1Oc2ccc(NS(C)(=O)=O)cc2CC(=O)N([C@@H](C)CO)C[C@H]1C,-8.84%
3,COc1ccc(C2(C)NC(=O)N(CC(=O)c3ccc4c(c3)OCO4)C2=O)cc1 (centres undefined),53.4% (active)
4,Cc1cc(C)n2c(Nc3c(C)cccc3C)c(CCc3ccccc3)nc2n1,20.8% (active)
5,C[C@H]1CN([C@@H](C)CO)C(=O)c2cccc(NC(=O)c3ccncc3)c2O[C@@H]1CN(C)C,-3.46%
6,COCC(=O)N1CCC2(CC1)CN(C(=O)Nc1ccccc1F)[C@@H](CO)c1c2c2ccc(OC)cc2n1C,-0.316%
7,O=C(Cc1ccccn1)N[C@H]1CC[C@@H](CC(=O)N2CCCCC2)O[C@@H]1CO,-2.26%
8,Cc1cc([N+](=O)[O-])nn1Cc1ccc(F)cc1,-2.03%
9,O=C(c1ccc(C(F)(F)F)cc1)N1CCC(=O)N([C@H](COCc2ccccc2)Cc2ccccc2)CC1,-2.73%
10,CNC[C@H]1Oc2cc(C#CC(C)(C)O)ccc2S(=O)(=O)N([C@@H](C)CO)C[C@@H]1C,29.3% (active)
11,COc1ccc(CCNC(=S)N2CCN(S(=O)(=O)c3ccc(Cl)cc3)CC2)cc1,0.363%
12,CO[C@H]1CN(C)C(=O)c2ccc(NC(=O)C3CC3)cc2OC[C@H](C)N(CCc2ccccc2)C[C@@H]1C,4.92%
13,CN1C(=O)c2cc(NC(=O)C3CCOCC3)ccc2OC[C@@H]2O[C@@H](CC(=O)NCC3CC3)CC[C@@H]21,-9.75%
14,COc1ccc(NC(=O)c2cn(-c3ccccc3)nc2SC)cc1,30.9% (active)
15,COc1ccc(CN2[C@@H](CC(=O)O)c3cc(F)ccc3S2(=O)=O)cc1,-4.72%
16,COc1cc2c(=O)n(C)c3ccccc3c2cc1OC,0.702%
17,CCCN(C)C[C@H]1Oc2ncc(-c3ccccc3OC)cc2C(=O)N([C@H](C)CO)C[C@H]1C,1.17%
18,COc1ccc2c3c(n(C)c2c1)[C@@H](CO)N(C)CC31CN(CC2CC2)C1,-0.913%
19,COc1ccccc1NC(=O)N1C[C@H]2[C@@H](c3ccccc31)[C@@H](CO)N2C(=O)C1CCCC1,-7.24%
20,CO[C@@H]1CN(C)C(=O)c2cc(NS(=O)(=O)c3cn(C)cn3)ccc2OC[C@@H](C)NC[C@H]1C,-0.807%
21,CCCN1[C@H](C(=O)N2CCOCC2)[C@@H](CO)[C@@H]2Cn3c(ccc(/C=C/c4ccccc4)c3=O)[C@@H]21,14.1%
22,O=C(Nc1nccs1)[C@@H]1[C@@H](CO)[C@@H]2Cn3c(ccc(-c4cccnc4)c3=O)[C@@H]2N1CC1CC1,-4.43%

row,SMILES,CPE inhibition
1,C[C@@H]1CN([C@@H](C)CO)C(=O)c2cccc(NC(=O)C3CC3)c2O[C@@H]1CN(C)C,11.8%
2,C[C@@H](NC(=O)C[C@@H]1CC[C@H]2[C@@H](COC[C@@H](O)CN2C(=O)Nc2cccc(F)c2)O1)c1ccccc1,4.9%
3,C/C=C(\C)C(=O)NCCN1C2=NC[C@H](Cc3ccc(O)cc3)N2C[C@@H]1Cc1ccc(OC)cc1,77.3% (active)
4,O=C(C[C@H]1CC[C@H](NC(=O)C2CCC2)[C@@H](CO)O1)Nc1nccs1,0.802%
5,O=C(NS(=O)(=O)c1cccs1)[C@H]1O[C@@H](n2ccc(=O)[nH]c2=O)[C@H](O)[C@@H]1O,77.5% (active)
6,CN1CCN(C(=O)c2cc3c(c(-c4cccc(-c5ccc(C(=O)N(C)C)cc5)c4)n2)[C@@H](CCO)N([S@](=O)C(C)(C)C)C3)CC1,1.85%
7,CCCNC(=O)Nc1ccc2c(c1)C(=O)N(C)C[C@@H](OC)[C@H](C)CN(CCC)[C@@H](C)CO2,3.79%
8,O=C(C[C@@H]1C=C[C@@H](NC(=O)c2ccccc2)[C@H](CO)O1)NCCc1ccncc1,-5.54%
9,COc1ccccc1CNC(=O)C[C@@H]1C[C@@H]2c3cc(NC(=O)C4CCOCC4)ccc3O[C@@H]2[C@@H](CO)O1,2.24%
10,CC(C)c1nc(CNC(=O)CC2C(=O)NCCN2Cc2cccc(F)c2F)cs1 (centres undefined),-4.34%
11,O=c1cc(-c2ccccc2)[nH]c2cc(F)ccc12,-7.41%
12,CN(C)CC(=O)N1CC2(C1)[C@H](c1ccccc1)[C@@H](CO)N2C(=O)C1CCCCC1,-1.45%
13,C[C@H](CO)N1C[C@H](C)[C@H](CN(C)S(=O)(=O)c2cccs2)Oc2c(NS(=O)(=O)c3ccc(Cl)cc3)cccc2C1=O,24.5% (active)
14,O=C(NCc1ccncc1)c1ccc(NS(=O)(=O)c2cccc([N+](=O)[O-])c2)cc1,-0.812%
15,Cc1ccc(S(=O)(=O)N(C)C[C@@H]2Oc3c(NC(=O)Nc4ccccc4)cccc3C(=O)N([C@H](C)CO)C[C@H]2C)cc1,5.91%
16,C[C@@H]1CN([C@@H](C)CO)S(=O)(=O)c2ccc(-c3ccccc3F)cc2O[C@H]1CN(C)Cc1cncnc1,-7.02%
17,C/C=C/c1ccc([C@@H]2[C@H](CO)N(C(=O)c3cnccn3)C23CN(C(C)=O)C3)cc1,3.48%
18,C[C@H]1CN([C@@H](C)CO)S(=O)(=O)c2ccc(C#Cc3ccncc3)cc2O[C@@H]1CN(C)C(=O)Nc1ccc2c(c1)OCO2,13.3%
19,C[C@@H]1CN([C@@H](C)CO)C(=O)c2cccc(NC(=O)C3CCOCC3)c2O[C@H]1CN(C)C(=O)NC1CCCCC1,-1.68%
20,Cc1ccc(CC2(C)C(=O)Nc3ccc(OC(F)(F)F)cc32)cc1 (centres undefined),6.39%
21,C[C@H](CO)N1C[C@H](C)[C@H](CN(C)Cc2ccncc2)Oc2ncc(C#Cc3cccc(F)c3)cc2C1=O,13.5%
22,COc1ccc(NC(=O)N(C)C[C@H]2OCCCC[C@H](C)Oc3ccc(NS(=O)(=O)c4ccc(Cl)cc4)cc3C(=O)N([C@@H](C)CO)C[C@H]2C)cc1,12.8%

row,SMILES,CPE inhibition
1,Cc1ccc(S(=O)(=O)N(CCc2ccccc2)c2ccc3c(c2)C2CC3CCN2C(=O)OCc2ccccc2)cc1 (centres undefined),-3.72%
2,CN(C)CC(=O)N1CCCCN2[C@@H](CO)[C@H](c3ccc(-c4cccnc4)cc3)[C@@H]2C1,33.3% (active)
3,COc1ccc(S(=O)(=O)N(C)C[C@H]2OCCCC[C@H](C)Oc3ccc(NC(=O)Nc4ccc5c(c4)OCO5)cc3C(=O)N([C@@H](C)CO)C[C@@H]2C)cc1,-7.54%
4,C[C@@H]1CCCCO[C@@H](CN(C)C(=O)C2CCCCC2)[C@H](C)CN([C@H](C)CO)C(=O)c2cc(NC(=O)Cc3ccccc3)ccc2O1,-2.34%
5,CCC(=O)N1[C@@H](CO)[C@@H](c2ccccc2)C12CN(C(=O)c1cnccn1)C2,21.9% (active)
6,COc1ccc(-c2cn(CC[C@@H]3CC[C@@H](NC(=O)CCN4CCCCC4)[C@@H](CO)O3)nn2)cc1,-1.31%
7,C[C@H](NC(=O)N(C)C[C@@H]1OCc2ccccc2-c2ccccc2C(=O)N([C@H](C)CO)C[C@@H]1C)c1ccccc1,3.49%
8,Cn1cnc(CCNC(=O)C[C@H]2CC[C@H]3[C@@H](COC[C@H](O)CN3C(=O)C3CCCC3)O2)c1,-0.992%
9,Cc1ccccc1NC(=O)Cc1nc(COC(=O)CNC(=O)c2ccc(Cl)cc2Cl)cs1,-7.77%
10,Cc1cccc(-c2ccc([C@H]3[C@@H](CO)N4CCCCN(Cc5cncnc5)C[C@H]34)cc2)c1,5.45%
11,C[C@@H]1CCCCO[C@H](CN(C)C(=O)NC2CCCCC2)[C@H](C)CN([C@@H](C)CO)C(=O)c2cc(NC(=O)C3CCCCC3)ccc2O1,-2.82%
12,C[C@@H]1CN([C@H](C)CO)C(=O)c2cc(NC(=O)CCN3CCOCC3)ccc2O[C@H]1CN(C)Cc1ccc(Oc2ccccc2)cc1,25.3% (active)
13,CC=Cc1ccc2n(c1=O)C[C@@H]1[C@@H](CO)[C@H](C(=O)NC3CCCC3)[C@H]2N1C(=O)c1cnccn1 (mixture of isomers),2.52%
14,O=S(=O)(Cc1ccccc1)N1CCCCN2[C@@H](CO)[C@H](c3ccc(-c4ccccc4)cc3)[C@@H]2C1,59% (active)
15,COc1ccc2cc(-c3[nH]ncc3CNCCn3nc(C)cc3C)ccc2c1,22.2% (active)
16,O=C(O)/C=C/c1cn(-c2ccccc2)nc1-c1cccs1,21.7% (active)
17,Cc1ccc(C2Nc3ccccc3C(=O)N2CCN2CCNC2=O)cc1 (centres undefined),-0.485%
18,C=CCN=C1NC(c2cccc(C(F)(F)F)c2)C(C(=O)OC)=C(C)N1C (centres undefined),2.58%
19,C[C@@H]1CN([C@H](C)CO)S(=O)(=O)c2ccc(C#C[C@@H](C)O)cc2O[C@H]1CN(C)C(=O)C1CCCCC1,-8.28%
20,COc1ccc(-c2cnc3c(c2)C(=O)N([C@H](C)CO)C[C@@H](C)[C@H](CN(C)C(=O)Cc2ccncc2)O3)cc1,-3.69%
